Experiment [1] concerns the target Metallo-beta-lactamase type 2 (Klebsiella pneumoniae) (UniProt C7C422). In words: qHTS to identify inhibitors of the New Delhi Metallo-beta-lactamase (NDM): assay validation screen against the NCATS LOPAC Collection (AID 1794843). A digest of the protocol:
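Absorbance at 485 nm from nitrocefin turnover (50 uM solution added), read at plateau, gives the read-out. Compounds in DMSO were incubated first with 2 nM final NDM-1 in pH 7.0 HEPES buffer containing 1 uM ZnSO4 and 0.01% Tween20.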

Experiment [2] addresses Glutathione peroxidase 1 (Homo sapiens) (UniProt P07203). Description: Primary qHTS Assay for Inhibitors of Recombinant Selenoprotein Glutathione Peroxidase 1 (GPX1) (AID 1845191). Also: nearly all actives have a fitted effect of over 65% in size. In short, it runs like this:
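GPX1 10 nM, GR 100 nM, GSH 1 mM, NADPH 0.5 mM, CHP 0.5 mM (final). 30-min cpd preincubation, RT. Ex340/Em450 read t=0, t=15 min.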
For orientation: qHTS replaces the single test concentration by a dilution series.

A short description of experiment [3]: Quantitative High-Throughput drug screen in 47 multiple myeloma cell lines against the NCATS MIPE library collection: EJM_DSMZ cell viability assay (AID 1918926; also: nearly all actives have a fitted effect of over 30% in size; also: potency is read from the fitted curve at half-maximal effect). A digest of the protocol:
(§1)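 Primary qHTS used for cherry-picking: cells at 500/well, library compounds for 48 h (37C, 5% CO2), luminescent ATP assay.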

Experiment [4] can be described thus: Quantitative High-Throughput drug screen in 47 multiple myeloma cell lines against the NCATS MIPE library collection: Karpas620_DSMZ cell viability assay (AID 1918959). Also: nearly all actives have a fitted effect of over 30% in size. Also: potency is read from the fitted curve at half-maximal effect. In short, it runs like this: (§2)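 qHTS of the MIPE 4.0 collection: 500 myeloma cells/well, 48 h drug exposure at 37C in 5% CO2, then CellTiter-Glo for 5 min at room temperature before luminescence reading.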

The nature of experiment [5]: Quantitative High-Throughput drug screen in 47 multiple myeloma cell lines against the NCATS MIPE library collection: KMM1_JCRB cell viability assay (AID 1918960). Also: nearly all actives have a fitted effect of over 30% in size. Also: potency is read from the fitted curve at half-maximal effect. In short, it runs like this:
(§3)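 CellTiter-Glo luminescence after 48 h exposure gives viability, scaled between DMSO-only (100%) and media-only (0%) controls. Library compounds are pinned onto 500 myeloma cells per well, incubated at 37C with 5% CO2.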

Experiment [6] can be described thus: Quantitative High-Throughput drug screen in 47 multiple myeloma cell lines against the NCATS MIPE library collection: KHM11_PLB cell viability assay (AID 1918962). Also: nearly all actives have a fitted effect of over 35% in size. A digest of the protocol: as §2
Experiment [7] concerns the target Phospholipid hydroperoxide glutathione peroxidase GPX4 (Homo sapiens) (UniProt P36969). In words: Primary qHTS Assay for Inhibitors of Recombinant Selenoprotein Glutathione Peroxidase 4 (GPX4) (AID 1845192). Also: nearly all actives have a fitted effect of over 65% in size. A digest of the protocol: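 qHTS, GR-coupled: GPX4 200 nM + cpd 30 min RT → GSH 1 mM, NADPH 0.5 mM, GR 100 nM → CHP 0.5 mM start; fluor 340/450 at t0 and t15 min; no-enzyme wells as control.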

In experiment [8] the target is Luciferin 4-monooxygenase (Photinus pyralis) (UniProt P08659). In words: Primary firefly luciferase (FLuc) qHTS assay for identification of artifact compounds. (AID 1845220). Also: nearly all actives have a fitted effect of over 60% in size. The note with it: outcome: dose series up to 54.1 µM. A digest of the protocol: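 In this counter-screen for luciferase artifacts, test compounds met substrate (10 uM each luciferin and ATP) before 10 nM enzyme started the reaction. Light output was measured 5 min later.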

A short description of experiment [9]: Primary fluorescence-based thiol-reactive (MSTI) qHTS assay for identification of artifact compounds. (AID 1845221).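 Also: thiol-reactive compounds lower the probe fluorescence signal; nearly all actives have a fitted effect of over 65% in size.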 In short, it runs like this:
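A multi-concentration qHTS design tested compounds against 4 uM MSTI, pH 7.4 phosphate-buffered saline. Plates were protected from light for 1 h at room temperature before imaging fluorescence.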

Experiment [10] relates to Nanoluciferase (engineered Oplophorus gracilirostris luciferase). In words: Primary Nanoluciferase (NLuc) qHTS assay for identification of artifact compounds. (AID 1845222).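 Also: NLuc secreted into diluted conditioned medium of S16 cells.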 A digest of the protocol:
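Using secreted nanoluciferase in S16 culture medium (0.22 um filtered, 1:55 dilution), compounds were preincubated 15 min at RT. Signal was generated with Nano-Glo reagent (1:100) over 5 min.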

Experiment [11] is described as follows: Primary redox qHTS assay for identification of artifact compounds. (AID 1845223). A digest of the protocol: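 Redox-cycling detection via DTT (250 uM final) oxidation coupled to Amplex Red (25 uM)/HRP (250 mU/mL) in HBSS. 15 min preincubation plus 30 min after DTT, room temperature. Ex/Em 525/598 nm; 4-parameter Hill fit against DMSO and 10 uM DA3003.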
Experiment [12] is described as follows: Quantitative High-Throughput drug screen in 47 multiple myeloma cell lines against the NCATS MIPE library collection: FR4_PLB cell viability assay (AID 1918924; also: nearly all actives have a fitted effect of over 35% in size; also: potency is read from the fitted curve at half-maximal effect). A digest of the protocol: as §2
Experiment [13] is described as follows: Quantitative High-Throughput drug screen in 47 multiple myeloma cell lines against the NCATS MIPE library collection: AMO1_DSMZ cell viability assay (AID 1918927; also: nearly all actives have a fitted effect of over 30% in size; also: potency is read from the fitted curve at half-maximal effect). A digest of the protocol:
as §1

Experiment [14] in a line: Quantitative High-Throughput drug screen in 47 multiple myeloma cell lines against the NCATS MIPE library collection: ARP1_JJKsccF8 cell viability assay (AID 1918928; also: nearly all actives have a fitted effect of over 40% in size; also: potency is read from the fitted curve at half-maximal effect). In short, it runs like this: as §3
Experiment [15] is described as follows: Quantitative High-Throughput drug screen in 47 multiple myeloma cell lines against the NCATS MIPE library collection: Delta47_JCRB cell viability assay (AID 1918925; also: nearly all actives have a fitted effect of over 45% in size; also: potency is read from the fitted curve at half-maximal effect). In short, it runs like this:
as §1

Experiment [16] in a line: Quantitative High-Throughput drug screen in 47 multiple myeloma cell lines against the NCATS MIPE library collection: ARD_JJKsccE7 cell viability assay (AID 1918929; also: potency is read from the fitted curve at half-maximal effect). In short, it runs like this: as §1
The nature of experiment [17]: Quantitative High-Throughput drug screen in 47 multiple myeloma cell lines against the NCATS MIPE library collection: Karpas417_ECACC cell viability assay (AID 1918961). Also: potency is read from the fitted curve at half-maximal effect. The note with it: Karpas417 myeloma viability, CellTiter-Glo ATP luminescence, 48 h; viability (% of DMSO): at 45.8 µM (top of the series). A digest of the protocol:
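Luminescent ATP measurement with CellTiter-Glo gives viability, scaled between DMSO-only wells (100%) and media-only wells (0%). Cells, 500 per well, faced library compounds for 48 hours at 37C.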

Results filed as inconclusive are left out. Activity calls are given as the source filed them. Calls follow the shape of the dose curve; as a rule, active = well fitted curve in the direction sought with a large enough effect; inconclusive = small, poorly fitted or top-dose-only effect, or another doubt; inactive = no such curve, though single readings can be large; an effect the other way counts as inactive or inconclusive.

Chain of Glutathione peroxidase 1 (Homo sapiens) (P07203 whole entry, looked up): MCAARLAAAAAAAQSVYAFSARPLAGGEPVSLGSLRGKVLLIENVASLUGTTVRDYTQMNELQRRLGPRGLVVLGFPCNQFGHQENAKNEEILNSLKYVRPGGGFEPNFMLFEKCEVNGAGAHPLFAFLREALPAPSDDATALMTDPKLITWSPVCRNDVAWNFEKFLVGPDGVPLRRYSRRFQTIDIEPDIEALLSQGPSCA
Chain of Phospholipid hydroperoxide glutathione peroxidase GPX4 (Homo sapiens) (P36969 whole entry, looked up): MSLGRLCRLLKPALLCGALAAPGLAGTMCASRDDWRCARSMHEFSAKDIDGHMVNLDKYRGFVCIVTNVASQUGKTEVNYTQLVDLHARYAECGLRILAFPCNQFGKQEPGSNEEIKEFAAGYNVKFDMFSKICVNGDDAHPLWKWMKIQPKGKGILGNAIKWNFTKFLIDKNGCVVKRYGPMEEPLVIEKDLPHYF
Chain of Metallo-beta-lactamase type 2 (Klebsiella pneumoniae) (C7C422 whole entry, looked up): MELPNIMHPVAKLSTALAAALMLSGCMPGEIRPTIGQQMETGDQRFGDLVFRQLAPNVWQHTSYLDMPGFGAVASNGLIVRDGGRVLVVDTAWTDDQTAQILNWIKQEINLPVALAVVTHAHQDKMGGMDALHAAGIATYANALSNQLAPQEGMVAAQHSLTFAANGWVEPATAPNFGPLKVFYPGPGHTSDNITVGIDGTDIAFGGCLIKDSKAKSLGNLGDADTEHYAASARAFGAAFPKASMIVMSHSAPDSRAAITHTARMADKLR

In the case of `COc1cc2nc(N(C)CCCNC(=O)C3CCCO3)nc(N)c2cc1OC` (stereo not drawn), in experiment [1], the compound was called inactive. Moreover, the Potency result in experiment [2], in experiment [3], in [4], in [5] and in experiment [6] was “inactive” in each case.
Consider `O=C(c1ccc(F)cc1)C1CCN(CCn2c(=O)[nH]c3ccccc3c2=O)CC1`, for which the call in [1], in experiment [8], in experiment [9], in experiment [10] and in experiment [11] was inactive. For the same compound, the Potency result in [7], in experiment [12], in experiment [3], in experiment [13], in experiment [14] and in experiment [4] was “inactive” throughout. Moreover, the Potency entry in experiment [5] and in experiment [6] was “inactive” in each case.
Regarding `CC(=O)OCC(CCn1cnc2cnc(N)nc21)COC(C)=O`, the result in experiment [1] was inactive. Moreover, the Potency entry in experiment [7], in experiment [12], in experiment [15], in [3], in experiment [13] and in experiment [14] was “inactive” throughout. In addition, the Potency result in experiment [16], in experiment [4] and in [6] was “inactive” in each case.
Turning to `CCCCc1oc2ccccc2c1C(=O)c1cc(I)c(OCCN(CC)CC)c(I)c1`, in experiment [1], the outcome was inactive. Further, the Potency entry in experiment [7] is “inactive”. In addition, the Potency was 26.4 µM (active) in experiment [12]; 13.2 µM (active) in experiment [15]; 8.33 µM (active) in experiment [13]; 18.7 µM (active) in experiment [16]; 6.62 µM (active) in [5]; 13.2 µM (active) in experiment [17].
Turning to `CN(Cc1cnc2nc(N)nc(N)c2n1)c1ccc(C(=O)N[C@@H](CCC(=O)O)C(=O)O)cc1`, in experiment [1], the compound was called inactive. Further, the Potency entry in [2], in experiment [7] and in experiment [4] was “inactive” each time. In addition, the Potency is 37.2 µM (active) in experiment [12], 0.0166 µM (active) in experiment [13] and 0.0332 µM (active) in [14].
In the case of `CN(C)c1nc(N(C)C)nc(N(C)C)n1`, the outcome in experiment [1] was inactive. Further, the Potency result in [7], in experiment [12], in [15], in [3], in [13] and in experiment [16] was “inactive” throughout. Moreover, the Potency entry in experiment [5], in experiment [17] and in experiment [6] was “inactive” each time.
On to `CCOC(=O)Nc1ccc(NCc2ccc(F)cc2)nc1N`, for which the call in [1] was inactive. Moreover, the Potency result in experiment [7], in experiment [12], in experiment [15], in [3], in [14] and in [17] was “inactive” in each case. For the same compound, the Potency is 18.7 µM (active) in experiment [13], 18.7 µM (active) in [16] and 20.9 µM (active) in [4].
With `CC(CCc1ccc(O)cc1)NCCc1ccc(O)c(O)c1` (stereo not drawn), the call in experiment [1] was inactive. Further, the Potency result in [7] was “inactive”. For the same compound, the Potency in experiment [12] was 23.5 µM (active); in experiment [3], 20.9 µM (active); in experiment [13] it was 18.7 µM (active); in experiment [14] it was 20.9 µM (active); in [16] it was 16.6 µM (active); in experiment [4], 13.2 µM (active). Further, the Potency in experiment [5] is 29.6 µM (active).
`CN1CCN(CCCN2c3ccccc3Sc3ccc(Cl)cc32)CC1`: the call in [1] was inactive. The Potency result in experiment [7] is “inactive”. Besides, the Potency was 23.5 µM (active) in [12]; 18.7 µM (active) in [15]; 23.5 µM (active) in [3]; 16.6 µM (active) in experiment [13]; 20.9 µM (active) in [14]; 16.6 µM (active) in experiment [16]. The Potency in experiment [4] was 4.18 µM (active); in experiment [5] it was 16.6 µM (active); in experiment [17], 0.132 µM (active).
On to `CC1COc2c(N3CCN(C)CC3)c(F)cc3c(=O)c(C(=O)O)cn1c23` (stereo not drawn), for which the result in experiment [1] was inactive. The Potency result in [7], in experiment [12], in experiment [15], in experiment [3], in experiment [14] and in experiment [16] was “inactive” in each case. Moreover, the Potency result in experiment [4] and in experiment [6] was “inactive” in each case.

The record behind these values is PubChem BioAssay (NCATS).
